This note sets out measurements from PubChem BioAssay (Tox21).

Values without a mark were called inactive. Inconclusive results are not listed. Activity calls are given as the source filed them. Unless noted, calls follow the shape of the dose curve; as a rule, active = well fitted curve in the direction sought with a large enough effect in the repeat runs; inconclusive = weak or mixed curves; inactive = no such curve, though single readings can be large; an effect the other way counts as inactive or inconclusive.

A short description of assay [1]: qHTS assay to identify small molecule antagonists of the estrogen related receptor (ERR) signaling pathway from Tox21 library - cell viability counter screen (AID 1224834). Also: nearly all actives have a fitted effect of over 30% in size. The essentials:
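ERR cells, 2,000/well; 6 h settle at 37 C/5% CO2; pin-tool compound transfer in DMSO; 17.5 h at 37 C; CellTiter-Fluor, 30 min; fluorescence intensity.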
On the technique in general: In qHTS, concentration-response curves come from the screen itself.

Assay [2] has as its target Luciferin 4-monooxygenase (Photinus pyralis) (UniProt P08659). Briefly: qHTS assay to identify small molecule inhibitors of firefly luciferase (AID 1224835). Also: nearly all actives have a fitted effect of over 25% in size. Also: potency is read from the fitted curve at half-maximal effect. The essentials: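 Inhibition of purified Photinus luciferase is measured by luminescence. Substrate levels (D-luciferin, ATP) sit at their KM values. Each compound is tested in a concentration series.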
Assay [3] in a line: qHTS assay to identify small molecule agonists of the constitutive androstane receptor (CAR) signaling pathway - cell viability counter screen (AID 1224836). Also: nearly all actives have a fitted effect of over 45% in size. The method, boiled down:
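Compound titrations (15 concentrations) went onto HepG2-CYP2B6-hCAR cells 4 h after seeding, alongside PK11195 at a final 0.75 uM; a 23 h, 37 C/5% CO2 incubation preceded CellTiter-Fluor viability measurement.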

Assay [4] in a line: qHTS assay to identify small molecule antagonists of the constitutive androstane receptor (CAR) signaling pathway - cell viability counter screen (AID 1224837). Also: nearly all actives have a fitted effect of over 45% in size. The method, boiled down:
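Viability was measured with CellTiter-Fluor in a HepG2 line carrying stably transfected hCAR and a CYP2B6-2.2kb construct. Cells were exposed for 23 hr at 37 C to 15 compound concentrations with 50 nM CITCO as agonist.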

Assay [5] has as its target Nuclear receptor subfamily 1 group I member 3 (Homo sapiens) (UniProt Q14994). Briefly: qHTS assay to identify small molecule antagonists of the constitutive androstane receptor (CAR) signaling pathway (AID 1224838).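 Also: HepG2 cells stably expressing hCAR with CYP2B6 luciferase reporter stimulated by CITCO; nearly all actives have a fitted effect of over 40% in size.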 The method, boiled down: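 Antagonist mode used CITCO at a final 50 nM to activate CAR in human hepatoma HepG2 cells carrying stable hCAR and a 2.2 kb CYP2B6 promoter-luciferase construct. Compounds were tested at 15 concentrations over 24 h, with luminescence as the end point.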

The target is the same in assay [6]. Kind of assay: qHTS assay to identify small molecule agonists of the constitutive androstane receptor (CAR) signaling pathway (AID 1224839). Also: nearly all actives have a fitted effect of over 15% in size. Also: potency is read from the fitted curve at half-maximal effect. The essentials: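 In this screen, CAR-driven CYP2B6 promoter activity is measured by luminescence in HepG2-CYP2B6-hCAR cells after 24 h with test compounds and 0.75 uM PK11195 (final concentration).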
A short description of assay [7]: qHTS assay to identify small molecule antagonists of the estrogen related receptor signaling pathway with the pleiotropic PPARgamma coactivator (PGC) from Tox21 10K library - cell viability counter screen (AID 1224840; active = well fitted cell-killing curve with a large enough effect in the repeat runs, not every such curve was filed as active; also: nearly all actives have a fitted effect of over 40% in size). The method, boiled down:
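Multiplexed viability counter screen in the PGC/ERR cell line: cells treated with DMSO-dissolved compounds for 17.5 hours at 37 C, then viability measured as CellTiter-Fluor fluorescence.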

Assay [8] can be described thus: qHTS assay to identify small molecule antagonists of the estrogen related receptor signaling pathway with the pleiotropic PPARgamma coactivator (PGC) from Tox21 10K library (AID 1224841; call rule not given here; also: actives are mostly falling curves and most rising ones were filed inactive; nearly all actives have a fitted effect of over 50% in size). The essentials: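 Steps: plate 2,000 PGC/ERR cells per well; incubate 6 h at 37 C with 5% CO2; transfer compounds from DMSO stocks by pin tool; incubate 18 h at 37 C; add One-Glo; measure luminescence 30 min later.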

Assay [9] in a line: qHTS assay to identify small molecule agonists of the estrogen related receptor signaling pathway with the pleiotropic PPARgamma coactivator (PGC) from Tox21 10K library (AID 1224842). Also: nearly all actives have a fitted effect of over 15% in size. Also: potency is read from the fitted curve at half-maximal effect. The method, boiled down:
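Luminescence from One-Glo (30 min, room temperature) measured after PGC/ERR cells had 18 h at 37 C with pinned compound (23 nL in DMSO). Cells had been seeded at 2,000 per well and pre-incubated 6 h.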

Assay [10] concerns the target Thyrotropin receptor (Homo sapiens) (UniProt P16473). Briefly: qHTS assay to identify small molecule agonists of the thyroid stimulating hormone receptor (TSHR) signaling pathway (AID 1224843; calls by dose curve; also: nearly all actives have a fitted effect of over 45% in size; also: potency is read from the fitted curve at half-maximal effect). The method, boiled down: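 A cell-based cAMP HTRF format was run in TSHR-transfected HEK293 cells, 800 per well. Treatment: 30 min, room temperature. Detection: 1 h with labelled cAMP and anti-cAMP cryptate. Concentration-response over 15 points, three replicates.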

Assay [11] in a line: qHTS assay to identify small molecule agonists of H2AX (AID 1224845; active = well fitted activation curve with a large enough effect in the signal ratio in the repeat runs, not every such curve was filed as active; the % refers to the signal ratio). The essentials:
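Phospho-H2AX Ser139 measured by HTRF (ex 320 nm; em 665 and 620 nm) after 24 hr antibody incubation. Compounds, 15 concentrations, 0.76% DMSO, were applied to CHO-K1 cells for 3hr at 37C before lysis.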

Assay [12] in a line: qHTS assay to identify small molecule agonists of H2AX - cell viability counter screen (AID 1224847; calls by dose curve; also: top concentration of the series differs between compounds; nearly all actives have a fitted effect of over 30% in size). The essentials: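 Read-out: CellTiter-Glo luminescence, 30 min RT. Cells: wild-type CHO-K1, 1000/well, 10% FBS, plated overnight at 37C. Treatment: 15 concentrations, 3 hr, 37C, 0.76% DMSO.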
Assay [13] can be described thus: qHTS RealTime-Glo MT Cell Viability Assay in HepG2 cells - 24 hour (AID 1224867). Also: nearly all actives have a fitted effect of over 50% in size. The method, boiled down:
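Compound treatment began 5 h after plating HepG2 cells (600/well) with NanoLuc luciferase and prosubstrate. Plates stayed at 37 C for 40 h; luminescence was captured at six time points, 0 h through 40 h.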

Assay [14] in a line: A CellTox Green Cytotoxicity Assay to monitor cytotoxicity in HEK293 cells - 0 hour (AID 1224869). Also: nearly all actives have a fitted effect of over 50% in size. The essentials: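 Cells (HEK293, 600/well) and dye reagent are dispensed together. After 5 h at 37 C, 23 nL compound is pinned in. Plates stay at 37 C for 40 h with fluorescence read at 0h, 8h, 16h, 24h, 32h and 40h.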
Assay [15] in a line: qHTS assay to identify small molecule agonists of the hypoxia (HIF-1) signaling pathway - cell viability counter screen (AID 1224844; calls by dose curve; also: nearly all actives have a fitted effect of over 50% in size). The essentials: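 Cytotoxicity was measured in parallel with the HRE-driven beta-lactamase readout: after 17 hrs of compound exposure at 37C, HRE-bla ME-180 cells received CellTiter-Glo and luminescence was recorded 30 min later.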
The nature of assay [16]: qHTS assay to identify small molecule agonists of the hypoxia (HIF-1) signaling pathway (AID 1224846; active = well fitted activation curve with a large enough effect in the signal ratio in the repeat runs, not every such curve was filed as active; the % refers to the signal ratio). The essentials:
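Compounds from the Tox21 10K library, dissolved in DMSO, are tested for induction of a hypoxia response element–controlled beta-lactamase reporter in ME-180 cells. Exposure lasts 17 hrs at 37C after a 5 hr settling period, followed by CCF4-AM FRET substrate.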

Assay [17] in a line: qHTS assay to identify small molecule antagonists of the estrogen related receptor (ERR) signaling pathway from Tox21 library (AID 1224848). Also: nearly all actives have a fitted effect of over 50% in size. The essentials:
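ERR cell line, 2,000 cells/well. 6 h settle, then compound (DMSO) added; 18 h at 37 C; ONE-Glo luminescence after 30 min RT.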

Assay [18] is described as follows: qHTS assay to identify small molecule agonists of the estrogen related receptor (ERR) signaling pathway from Tox21 library (AID 1224849; calls by dose curve; also: nearly all actives have a fitted effect of over 15% in size). The following applies: ERR reporter cell line, ONE-Glo luciferase, 18 h; at 92.4 µM (top of the series) unless noted. The essentials: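 Cells carrying the ERR reporter were plated and allowed to settle for 6 h, exposed to library compounds for 18 h at 37 C, then lysed with ONE-Glo and luminescence measured.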

Assay [19] is described as follows: qHTS RealTime-Glo MT Cell Viability Assay in HEK293 cells - 32 hour (AID 1224868). The essentials:
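Quantitative high-throughput screen of the Tox21 10K library in HEK293: cells and RealTime-Glo reagents plated together, compound added at 5 h, luminescence monitored through 40 h at 37 C.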
% is scaled to controls: 0 for no effect and ±100 for the full control effect.

Chain of Luciferin 4-monooxygenase (Photinus pyralis) (P08659 whole entry, looked up): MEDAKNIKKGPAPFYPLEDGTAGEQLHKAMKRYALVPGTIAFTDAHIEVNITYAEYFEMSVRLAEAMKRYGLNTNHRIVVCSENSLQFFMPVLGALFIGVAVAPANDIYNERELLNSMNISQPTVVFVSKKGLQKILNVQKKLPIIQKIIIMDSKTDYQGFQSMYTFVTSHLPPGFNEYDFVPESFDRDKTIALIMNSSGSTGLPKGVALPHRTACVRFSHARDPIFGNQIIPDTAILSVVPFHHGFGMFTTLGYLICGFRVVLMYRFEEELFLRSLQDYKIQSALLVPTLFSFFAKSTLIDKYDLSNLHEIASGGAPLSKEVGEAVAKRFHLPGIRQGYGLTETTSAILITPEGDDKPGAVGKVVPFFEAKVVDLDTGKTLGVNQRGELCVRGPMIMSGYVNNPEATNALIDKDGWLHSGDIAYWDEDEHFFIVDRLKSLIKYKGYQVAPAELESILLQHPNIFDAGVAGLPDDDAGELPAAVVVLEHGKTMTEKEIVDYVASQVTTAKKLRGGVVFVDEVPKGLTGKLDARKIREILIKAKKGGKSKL
Chain of Nuclear receptor subfamily 1 group I member 3 (Homo sapiens) (Q14994 whole entry, looked up): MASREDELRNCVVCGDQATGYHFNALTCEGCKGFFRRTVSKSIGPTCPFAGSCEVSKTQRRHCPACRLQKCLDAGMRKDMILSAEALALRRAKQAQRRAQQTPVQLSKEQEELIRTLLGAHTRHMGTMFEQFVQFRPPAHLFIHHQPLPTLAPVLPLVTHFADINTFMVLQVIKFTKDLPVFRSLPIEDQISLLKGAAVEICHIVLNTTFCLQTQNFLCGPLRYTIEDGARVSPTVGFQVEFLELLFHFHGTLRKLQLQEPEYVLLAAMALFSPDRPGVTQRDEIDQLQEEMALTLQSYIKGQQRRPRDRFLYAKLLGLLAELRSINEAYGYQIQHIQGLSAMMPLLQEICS
Chain of Thyrotropin receptor (Homo sapiens) (P16473 whole entry, looked up): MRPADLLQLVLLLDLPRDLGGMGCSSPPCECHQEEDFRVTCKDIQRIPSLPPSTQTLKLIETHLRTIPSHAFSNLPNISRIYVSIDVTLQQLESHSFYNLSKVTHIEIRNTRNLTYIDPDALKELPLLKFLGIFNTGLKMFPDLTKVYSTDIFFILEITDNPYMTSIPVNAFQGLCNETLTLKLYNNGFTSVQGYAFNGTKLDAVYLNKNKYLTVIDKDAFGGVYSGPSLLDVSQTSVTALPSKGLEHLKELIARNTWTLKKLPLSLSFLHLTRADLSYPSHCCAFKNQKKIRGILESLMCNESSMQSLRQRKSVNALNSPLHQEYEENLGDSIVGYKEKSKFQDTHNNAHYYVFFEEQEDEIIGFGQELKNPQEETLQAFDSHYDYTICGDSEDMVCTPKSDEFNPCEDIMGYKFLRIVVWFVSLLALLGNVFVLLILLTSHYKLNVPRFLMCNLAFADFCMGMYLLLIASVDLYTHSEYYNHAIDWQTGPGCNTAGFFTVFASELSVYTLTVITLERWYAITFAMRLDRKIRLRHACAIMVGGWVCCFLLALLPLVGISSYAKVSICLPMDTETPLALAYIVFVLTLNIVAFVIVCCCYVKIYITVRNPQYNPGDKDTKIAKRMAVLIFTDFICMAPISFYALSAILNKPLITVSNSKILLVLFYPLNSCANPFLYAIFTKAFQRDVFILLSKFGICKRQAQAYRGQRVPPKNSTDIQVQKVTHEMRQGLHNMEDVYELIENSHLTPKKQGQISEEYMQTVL

On to `CC1CC(=O)NN=C1c1ccc(NCC(C)(C)NCC(O)COc2cc(Cl)ccc2C#N)cc1` (stereo unspecified), for which the Potency entry in [1], in assay [2], in assay [3], in assay [4], in [5] and in assay [6] was “inactive” throughout. Also, the Potency entry in assay [7], in assay [8], in assay [9], in assay [11], in [12] and in assay [13] was “inactive” throughout. Besides, the Potency entry in assay [14] was “inactive”. For the same compound, in assay [10], the Potency was 1.19 µM (active).

`O=C(Nc1ccccc1)Nc1ccccc1`: the Potency result in [1], in assay [3], in assay [4], in assay [5], in assay [7] and in assay [8] was “inactive” throughout. The Potency entry in assay [15], in assay [11], in assay [17] and in assay [13] was “inactive” each time. Moreover, the Potency in assay [2] was 6.36 µM (active); in assay [6] it was 4.88 µM (active); in [9] it was 10.9 µM (active). Moreover, the compound was classed as inactive in [16]. Also, the activity change, positive = activation in assay [18] is 28.3% (active).

Turning to `CCCCC(=O)O[C@]1(C(=O)CO)CC[C@H]2[C@@H]3CCC4=CC(=O)CC[C@]4(C)[C@H]3[C@@H](O)C[C@@]21C`, the Potency entry in assay [1], in assay [2], in [3], in assay [4], in assay [5] and in [6] was “inactive” in each case. Further, the Potency result in assay [7], in [8], in assay [9], in assay [10], in assay [15] and in assay [11] was “inactive” in each case. Further, the Potency result in assay [13], in [19] and in assay [14] was “inactive” each time. Further, in assay [16], the result was inactive. For the same compound, in [18], the activity change, positive = activation was -22.8% [at 42.5 µM].

For `NC(=O)Nc1ccc(Cl)cc1`, the Potency entry in [1], in assay [2], in assay [3], in [4], in assay [5] and in [6] was “inactive” throughout. The Potency entry in assay [7], in assay [8], in [9], in assay [10], in [15] and in assay [11] was “inactive” throughout. Further, the Potency entry in assay [17], in [13], in assay [19] and in [14] was “inactive” each time. Besides, the compound was called inactive in assay [16].

In the case of `CC1(C)O[C@@H]2C[C@H]3[C@@H]4CCC5=CC(=O)C=C[C@]5(C)[C@H]4[C@@H](O)C[C@]3(C)[C@]2(C(=O)CO)O1`, the Potency result in [1], in assay [2], in assay [3], in assay [4], in assay [5] and in assay [6] was “inactive” in each case. Besides, the Potency result in assay [7], in assay [8], in [10], in assay [15], in assay [11] and in assay [12] was “inactive” throughout. For the same compound, the Potency entry in assay [17], in assay [13], in assay [19] and in [14] was “inactive” in each case. The activity change, positive = activation in assay [18] is -2.7% [at 42.5 µM].

Consider `CO[C@H]1O[C@H](CO)[C@@H](O)[C@H](O)[C@H]1O`, for which the Potency result in assay [1], in [2], in assay [3], in assay [4], in [5] and in assay [6] was “inactive” in each case. Also, the Potency result in assay [7], in assay [8], in assay [9], in assay [10], in assay [15] and in assay [11] was “inactive” each time. For the same compound, the Potency result in assay [12], in assay [17], in assay [13], in assay [19] and in [14] was “inactive” throughout. Besides, in assay [16], the compound was called inactive.

`O=Cc1c(Cl)cccc1Cl`: the Potency entry in assay [1], in assay [2], in assay [3], in [4], in assay [5] and in assay [6] was “inactive” each time. For the same compound, the Potency result in assay [7], in assay [8], in assay [9], in assay [10], in [15] and in [11] was “inactive” in each case. Further, the Potency result in assay [12], in assay [17], in [13] and in assay [19] was “inactive” in each case. For the same compound, the compound was called inactive in assay [16]. For the same compound, the activity change, positive = activation in assay [18] is 3.9%.
